Test results reported in ChEMBL document CHEMBL3433997, “St. Jude Leishmania screening dataset” (2016).
Values joined by “and” are separate entries in the source; they are usually repeats but may differ in a detail not shown here. Identical values can stand only once.

Each compound was assayed against Solute carrier family 2, facilitated glucose transporter member 1 (Homo sapiens) (UniProt P11166) (assay: ST_JUDE_LEISH: Cytotoxicity at 2uM final concentration against transgenic Leishmania Mexicana promastigotes LmGLUT1 that are glucose transport deficient and complemented with the human glucose transporter GLUT1. Activity is measured by DNA content using SYBR green in vitro).
Assay type: functional

Solute carrier family 2, facilitated glucose transporter member 1 (Homo sapiens), sequence (P11166 whole entry): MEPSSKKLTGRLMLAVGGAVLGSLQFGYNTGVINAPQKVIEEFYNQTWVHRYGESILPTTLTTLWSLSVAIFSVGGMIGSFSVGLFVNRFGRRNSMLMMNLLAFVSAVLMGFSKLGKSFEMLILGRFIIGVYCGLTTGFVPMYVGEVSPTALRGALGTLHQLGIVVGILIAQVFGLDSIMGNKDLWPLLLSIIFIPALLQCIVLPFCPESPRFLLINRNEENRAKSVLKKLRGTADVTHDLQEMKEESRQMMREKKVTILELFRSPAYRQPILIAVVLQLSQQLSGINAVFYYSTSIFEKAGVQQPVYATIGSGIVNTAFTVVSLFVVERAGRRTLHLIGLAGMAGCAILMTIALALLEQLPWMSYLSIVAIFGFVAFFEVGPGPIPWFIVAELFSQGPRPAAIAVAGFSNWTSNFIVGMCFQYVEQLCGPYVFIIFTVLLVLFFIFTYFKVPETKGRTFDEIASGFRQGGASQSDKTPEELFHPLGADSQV

| SMILES | inhibition |
| --- | --- |
| CCCc1ccc(NC(=O)c2ccc(CN3CCCN(CC4CCCCC4)CC3)cc2)cc1 | 2.9% |
| NC1=NC(c2ccccc2)(c2cccc(O)c2)C(=O)N1CCCc1ccccc1 (stereo unspecified) | 10.4% and 2.82% |
| CC(C)c1ccc(CN2CCC(NC(=O)c3ccc(-c4ccccc4F)s3)CC2)cc1 | 0.51% |
| Nc1nc(N)c2cc(N(Cc3ccccc3)Cc3ccccc3)ccc2n1 | 16.1% |
| Cc1nnsc1C(=O)Nc1ccc(-c2cccc(-c3nc4cc(F)ccc4[nH]3)c2)cc1 | 1.36% |
| CC(Cc1ccc(OCCCCOc2ccccc2)cc1)NCCc1ccc(Oc2ccccc2)cc1 (stereo unspecified) | 87.5% |
| CCOc1cc2c(cc1OCC)C(c1cc(OC)c(O)cc1Cl)NCC2 (stereo unspecified) | 2.01% |
| CNc1ccc(CNCc2ccc(-c3ccc(-c4nc5cc(C(F)(F)F)ccc5[nH]4)cc3)cc2)cc1 | 0.54% |
| CC(CCCC(=O)Nc1ccc(CC(C)NCCc2cccc(Cl)c2)cc1)NCCc1cccc(Cl)c1 (stereo unspecified) | 2.68% |
| CC1(C)NC(N)=NC(=N)N1OCCc1ccccc1 | 1.18% |
| CCc1cccc(NC(=O)c2ccc(CN3CCCN(CC4CCCCC4)CC3)cc2)c1 | 10.3% |
| CCCc1cc(C)ccc1OCCCON1C(N)=NC(N)=NC1(C)C | 31.1% |
| COc1ccc(NC(=O)c2ccc(-c3nc(-c4cccc(C(F)(F)F)c4)cs3)cc2)cc1N1CCN(C)CC1 | 0.87% |
| CCOc1cc(Cl)c(C(C)NC(=O)c2cccc(OC)c2)cc1OCC (stereo unspecified) | 7.84% |
| Cc1cccc2nc(-c3cccc(-c4cccc(NC(=O)c5csnn5)c4)c3)[nH]c12 | 4.92% |
| COc1c(C2CCN(CCCCNC(=O)c3ccc(-c4ccc(Cl)cc4)c(O)c3)CC2)ccc2c1CCCC2 | 2.96% |
